Hits are enriched below; roughly 5.3% of the tested compounds scored in any of these assays.
Tau fluor counter: counter-screen for tau fibril formation inhibitors; Potency, µM (series often up to 57.7 µM), without a hit: top-dose activity change, negative = decrease; 280,000 compounds, 0.93% hits; tau K18 P301L Alexa594 fluorescence, heparin fibrillization; note: potency is the fitted concentration of half-maximal effect; nearly all actives have a fitted effect of over 55% in size
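Human K18 P301L tau (15 uM unlabeled plus 0.24 uM Alexa 594-labeled, final) in 100 mM sodium acetate pH 7 was mixed with compound and 20 uM heparin and incubated 6 hr at 37 C.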
Tau fibril ThT: inhibitors of human tau fibril formation, thioflavin T binding; AID 1460; Potency, µM (top dose mostly 57.4 µM), for the others: top-dose activity, negative = inhibition, usual class: inhibitors; recombinant tau K18 P301L (four-repeat tau fragment), heparin-induced fibrillization, ThT fluorescence; P10636; 270,000 compounds, 2.1% hits; note: potency is the fitted concentration of half-maximal effect; nearly all actives have a fitted effect of over 55% in size
Target sequence (P10636 561-689 P618L limits assumed): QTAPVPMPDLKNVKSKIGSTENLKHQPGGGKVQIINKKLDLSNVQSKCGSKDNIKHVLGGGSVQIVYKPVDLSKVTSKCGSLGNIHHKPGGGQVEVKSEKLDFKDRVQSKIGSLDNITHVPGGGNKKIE
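Aggregation was driven by heparin (20 uM final) acting on recombinant tau […] bearing P301L in 100 mM sodium acetate pH 7; fibrils were detected with Thioflavin T.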
Coupling enz: coupling enzyme interference in Giardia aldolase counter-screen; coupling enzyme system counterscreen, AmpLite Red fluorescence; activity change, negative = inhibition, % at 58.2 µM, hits read low; 290,000 compounds, 0.67% hits; in the data active = activity change below about -30%
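Activity here indicates interference with the coupling reaction, not aldolase inhibition. Compounds at 57.5 uM final met coupling enzymes for 10 min at RT; substrate and AmpLite Red detection followed, with a 525/598 nm fluorescence read after 20 min.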
Tau FP inhib: blocks human tau fibril formation measured by polarization; P10636; K18 P301L tau heparin fibrillization, Alexa594 FP, 6 h; Potency, µM (doses to about 57.7 µM), for the others: at the top dose activity, negative = inhibition, hits mostly inhibitors; 280,000 compounds, 0.39% hits; note: potency is the fitted concentration of half-maximal effect; nearly all actives have a fitted effect of over 55% in size
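Compound effects on tau fibrillization are measured by Alexa 594 fluorescence polarization (ex 555, em 632 nm). K18 P301L tau is used at 15 uM with 0.24 uM labeled tracer, and 20 uM heparin induces aggregation over 6 hr at 37 C.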
Sfp inh: Sfp phosphopantetheinyl transferase inhibition; Q9F4F7; Biochemical Sfp PPTase activity, qHTS; Potency, µM, for inactives: largest response in the series, negative = inhibition, usual class: inhibitors; 310,000 compounds, 3.5% hits;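 note: the enzyme is Sfp with the accession as filed and its product quenches rhodamine fluorescence; potency is the fitted concentration of half-maximal effect; 0% = enzyme reaction without inhibitor and -100% = no enzyme wells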
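Compounds were incubated with enzyme (final 15 nM) for 15 min at room temperature before substrate addition started the reaction. Fluorescence at 525 nm excitation, 598 nm emission was recorded immediately and after 30 minutes.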
KDM4E inh: blocks human JMJD2E demethylase activity. B2RXH2. JMJD2E catalytic domain, FDH-coupled NADH fluorescence (FDH is formaldehyde dehydrogenase). Potency, µM (series often up to 57.1 µM), for inactives: at the highest dose activity change, negative = inhibition, usual class: inhibitors. 230,000 compounds, 1.6% hits. AID 2147; active = well fitted inhibition curve with a large enough effect, not every such curve was filed as active; inconclusive = small, poorly fitted or top-dose-only effect, or another doubt; inactive = no such curve, though single readings can be large or run the other way;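 note: potency is the fitted concentration of half-maximal effect; 0% = wells with enzyme and -100% = buffer wells without enzyme; nearly all actives have a fitted effect of over 50% in size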
Target sequence (B2RXH2 1-337 limits assumed): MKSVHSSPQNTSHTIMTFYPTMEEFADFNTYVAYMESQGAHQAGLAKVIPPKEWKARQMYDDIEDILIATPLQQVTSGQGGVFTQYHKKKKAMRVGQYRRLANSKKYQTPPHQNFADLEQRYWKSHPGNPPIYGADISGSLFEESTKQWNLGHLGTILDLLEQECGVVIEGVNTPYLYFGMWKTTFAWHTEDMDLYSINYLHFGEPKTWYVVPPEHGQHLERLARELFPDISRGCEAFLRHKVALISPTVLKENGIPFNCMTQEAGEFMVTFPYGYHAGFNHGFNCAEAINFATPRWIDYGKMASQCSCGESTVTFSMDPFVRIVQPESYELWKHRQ
Numbers without * were called inactive; [ ] = dose if it differs, or a comment. Unless noted, calls come from the whole dose curve; as a rule, active = well fitted curve in the direction sought with a large enough effect; inconclusive = small, poorly fitted or top-dose-only effect, or another doubt; inactive = no such curve, though single readings can be large; an effect the other way counts as inactive or inconclusive. Unless noted, % is set by controls: 0 for no effect and ±100 for the full control effect.

What do the screens show for `COC(=O)c1sccc1NC(=O)Nc1cccc([N+](=O)[O-])c1`?
Coupling enz: -4; Sfp inh: 4%

Results for O=C(NCCn1cc(SCc2ccccc2)c2ccccc21)c1cccs1 ?
Tau fluor counter: 5.6µM*[quencher]; Tau fibril ThT: inconclusive; Tau FP inhib: inconclusive

What do the screens show for `O=[N+]([O-])c1ccc(N/N=C/c2cccnc2)cc1`?
Coupling enz: -5; Sfp inh: 2%

How did CCOC(=O)c1c(S(=O)(=O)N2CCN(c3cc(Cl)ccc3C)CC2)c(C)n(C)c1C do in these assays?
Tau fluor counter: -7%; Tau fibril ThT: -5%; Tau FP inhib: 1%

How did CN(CC(=O)Nc1cccc(Cl)c1)S(=O)(=O)c1ccc2[nH]c3c(c2c1)CCCC3 do in these assays?
Tau fluor counter: 14µM*[quencher]; Tau fibril ThT: -8%; Tau FP inhib: -10%

Results for CC(C)(C)C1C/C(=C/c2ccccn2)C(=O)/C(=C/c2ccccn2)C1 (centres undefined) ?
Tau fluor counter: -25%; Tau fibril ThT: 11µM*; Coupling enz: 0; Tau FP inhib: inconclusive; Sfp inh: inconclusive; KDM4E inh: -5%

What do the screens show for `O=C(N/N=C/c1c(O)ccc2ccccc12)c1[nH]ncc1Br`?
Tau fluor counter: inconclusive; Tau fibril ThT: inconclusive; Coupling enz: -6; Tau FP inhib: 13%; Sfp inh: -21%; KDM4E inh: 32µM*

Results for Oc1cccc(O)c1O ?
Sfp inh: 40µM*

How did CCOC(=O)c1ccccc1NC(=O)N1CCOc2ccc(Cl)cc21 do in these assays?
Tau fluor counter: 3.2µM*[quencher]; Tau fibril ThT: 6%; Tau FP inhib: -2%

How did CC1=NN(c2ccc(Br)cc2)C(=O)/C1=C/c1ccc(-c2ccccc2C(=O)O)o1 do in these assays?
Coupling enz: 12; Sfp inh: 5%

What do the screens show for `CC(C)C[C@H](NC(=O)[C@H](CO)NC(=O)[C@@H]1CCCN1C(=O)[C@H](Cc1ccc(O)cc1)NC(=O)[C@H](CC(C)C)NC(=O)[C@H](CC(C)C)NC(=O)[C@@H]1CCCN1C(=O)[C@@H](NC(=O)[C@H](CO)NC(=O)[C@H](CO)NC(=O)[C@H](CO)NC(=O)[C@H](CO)NC(=O)[C@@H]1CCCN1C(=O)[C@@H](NC(=O)[C@@H](N)CO)C(C)C)[C@@H](C)O)C(=O)N[C@@H](C)C(=O)N[C@@H](CC(C)C)C(=O)N1CCC[C@H]1C(=O)N[C@@H](C)C(=O)N1CCC[C@H]1C(=O)O`?
Coupling enz: 2; Sfp inh: 7%

How did CCc1cc2c(cc3c(=O)n(CC(=O)N4CCN(c5cccc(C)c5C)CC4)nc(CC)n32)s1 do in these assays?
Tau fluor counter: -15%; Tau fibril ThT: -17%; Tau FP inhib: -13%

How did NCCCCCCCCCCNCCCN do in these assays?
Coupling enz: 0; Sfp inh: 30%

How did CCOc1ccc(Nc2nc(-c3cccc(Cl)c3)c3c(n2)-c2ccccc2OC3)cc1 do in these assays?
Tau fluor counter: inconclusive; Tau fibril ThT: 15%; Tau FP inhib: 4%

What do the screens show for `CC(=O)c1ccc(NC(=O)c2ccc3c(c2)N(Cc2cccc(Cl)c2)C(=O)c2ccccc2S3(=O)=O)cc1`?
Tau fluor counter: inconclusive; Tau fibril ThT: -10%; Tau FP inhib: 16µM*

Results for O=C(Nc1nc(-c2ccccc2)cs1)c1cccc([N+](=O)[O-])c1 ?
Tau fluor counter: 16µM*[quencher]; Tau fibril ThT: inconclusive; Tau FP inhib: 14%; Sfp inh: 0%; KDM4E inh: -1%

Screens: PubChem, National Center for Advancing Translational Sciences (NCATS)
